NR5A2 inv ag: inverse agonists of human LRH-1 (NR5A2); actives 0.13% (n = 360,000); HEK293T StAR-luciferase reporter, LRH-1 transfected, 24 h; inhibition, % at 3.6 µM; AID 602396; O00482;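 active = inhibition above the mean inhibition of all tested compounds plus 3 SD, cut at about 73% in these data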;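 note: 0% = DMSO wells and 100% = reporter-only cells lacking LRH-1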
SRC2 inh: human SRC2 (NCOA2) inhibition; inhibition, % at 9 µM; HEK293 GAL4-SRC2 luciferase reporter, luminescence; Q15596; actives 0.17% (n = 370,000); AID 651957;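 active = inhibition above the mean inhibition of all tested compounds plus 3 SD, set per campaign, cut at about 52% in these data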;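 note: 0% = DMSO treated cells and 100% = cells given Gossypol at 36 µM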
NCOA1 inh: inhibitors of human steroid receptor coactivator 1 (SRC1). Q15788. HEK293 GAL4-SRC1 luciferase reporter, luminescence. inhibition, % at 3.6 µM. actives 0.12% (n = 360,000);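 active = inhibition above the campaign mean plus 3 SD, with each screening campaign given its own cutoff, cut at about 60% in these data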;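 note: 0% = DMSO treated cells and 100% = gossypol at 36 µM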
SRC3 inh: inhibitors of human steroid receptor coactivator 3 (SRC3); actives 0.17% (n = 360,000); inhibition, % at 3.6 µM; HEK293 GAL4-SRC3 luciferase reporter, luminescence;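 active = inhibition above a per-campaign cutoff, the mean of all compounds plus 3 SD, cut at about 60% in these data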;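 note: 0% = DMSO-treated cells and 100% = gossypol-treated cells at 36 µM; higher means less SRC3-driven luciferase light from the GAL4 reporter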
COUP-TFII inh: NR2F2 (human) inhibition, primary screen; HEK293T NGFI-A luciferase reporter, luminescence; actives 0.7% (n = 370,000); inhibition, % at 8.6 µM;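 active = inhibition above a per-plate cutoff, mean inhibition of test wells between control levels plus 3 SD, cut at about 38% in these data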;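 note: cells cotransfected with COUP-TFII expression vector driving the NGFI-A reporter; 0% = median of COUP-TF2 test wells and 100% = reporter-only cells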
Target sequence (P24468 whole entry, looked up): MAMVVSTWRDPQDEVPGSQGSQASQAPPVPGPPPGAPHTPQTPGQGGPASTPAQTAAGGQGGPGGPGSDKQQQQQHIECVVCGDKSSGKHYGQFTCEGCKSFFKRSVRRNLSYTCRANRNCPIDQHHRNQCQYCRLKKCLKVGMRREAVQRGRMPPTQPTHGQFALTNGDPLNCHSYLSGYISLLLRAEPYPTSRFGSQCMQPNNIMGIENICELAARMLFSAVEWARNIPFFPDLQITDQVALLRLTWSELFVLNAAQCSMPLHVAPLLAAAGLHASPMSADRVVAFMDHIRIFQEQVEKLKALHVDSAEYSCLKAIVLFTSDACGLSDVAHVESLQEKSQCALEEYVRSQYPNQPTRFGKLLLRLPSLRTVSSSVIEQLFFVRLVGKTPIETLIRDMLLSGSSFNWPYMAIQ
VP16 Luc counter: VP16 inhibition counter-screen for COUP-TFII; shares compounds with COUP-TFII inh; HEK293 Gal4-VP16 luciferase reporter, luminescence; actives 25% (n = 2,500); inhibition, % at 8.5 µM; in the data active = inhibition above about 13%
COUP-TFII conf: COUP-TFII (NR2F2) inhibition, confirmation assay | shares compounds with COUP-TFII inh | HEK293 NGFI-A luciferase reporter, luminescence | inhibition, % at 8.5 µM | actives 45% (n = 2,500) | AID 687008;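 active = mean inhibition over three repeats above a set limit taken from the earlier primary screen, cut at about 38% in these data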;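 note: 100% = cells given the luciferase reporter alone without the COUP-TF2 vector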
* marks the source's active call; other numbers are inactive results; / = not tested or not shown. Compounds with a hit are over-represented: about 0.84% of the library has one in this group of screens.

SMILES | NR5A2 inv ag | SRC2 inh | NCOA1 inh | SRC3 inh | COUP-TFII inh | VP16 Luc counter | COUP-TFII conf
Cc1ccc(-c2cc3onc(-c4ccccc4)c3c(=O)n2C)cc1 | 24 | 2 | 23 | 19 | 43* | 34* | 72*
COc1ccc(Nc2nc(N3CCCCC3)c3ccccc3n2)cc1 | 10 | 13 | 12 | 5 | 38* | -1 | 10
N#Cc1cc2cc3c(cc2nc1SCC(=O)N1CCOCC1)OCCO3 | 26 | 12 | -14 | 30 | 46* | 24* | 59*
Cc1c(NC(=O)COC(=O)C23CC4CC(CC(O)(C4)C2)C3)c(=O)n(-c2ccccc2)n1C | 3 | 41 | -4 | 13 | 45* | -8 | 5
CCCC1CCC2(CCCN2CCOC(=S)Nc2ccccc2Br)CC1 (centres undefined) | / | / | / | / | 26 | / | /
O=[N+]([O-])c1nn(-c2ccc3c(c2)OCCO3)n(O)c1=Nc1ccccc1 | 94* | 84* | 76* | 85* | 91* | -105 | 35
Cc1sc2ncnc(NCC3(N4CCOCC4)CCCCC3)c2c1C | -19 | -6 | -3 | -4 | -12 | / | /
Cc1ccc(NC(=O)c2ccncc2)cc1S(=O)(=O)N(C)C | -5 | -11 | 3 | 8 | -3 | / | /
CC(C)Oc1cccc(C(=O)C2CCCN(Cc3cnc(N4CCOCC4)s3)C2)c1 (centres undefined) | 27 | 10 | -10 | 10 | 37* | -1 | 15
COCCCNC(=O)CSc1nnc(-c2cccnc2)n1C1CCCCC1 | / | -24 | / | / | 2 | / | /
CCC[C@H]1[C@@H](NC(=O)Nc2ccc3c(c2)OCO3)CC[C@@]23CCCN2C(=O)CCC[C@@H]13 | / | / | / | / | -1 | / | /
Cc1cc(C(=O)NC2CCCc3c2cnn3-c2ccc(C(C)(C)C)cc2)nn1C (centres undefined) | 20 | 12 | 2 | 32 | 64* | 3 | 71*
Nc1nc(NCc2ccco2)nc(N2CCCCCC2)c1[N+](=O)[O-] | -5 | 20 | -8 | 38 | 48* | 2 | 23
CCN1CCN(Cc2ccc(NC(=O)c3cccc(-c4ccc5nc(NC(=O)C6CC6)sc5n4)c3)cc2C(F)(F)F)CC1 | / | 37 | / | / | 40* | 11 | 40*
Cc1ccc(NC(=O)Cn2cc(C(=O)C3CC3)c3ccccc32)c(C)c1 | 38 | -11 | 21 | 2 | 4 | / | /
Cc1nn(C(C)C)c(C)c1CN1CCCC(C(=O)c2cccc(OC(C)C)c2)C1 (centres undefined) | -4 | 29 | 13 | 9 | 37* | 1 | 16
Cc1ccc2c(c1)-c1c(cnn1CC(=O)NCCc1cccc(F)c1)CO2 | / | -9 | / | / | 8 | / | /
CC(C)C[C@@H]1COc2cc(F)ccc2S(=O)(=O)N1C | / | 11 | / | / | 4 | / | /
Cc1ccc(S(=O)(=O)CC2CSc3nc4ccccc4n32)cc1 (centres undefined) | 48 | 16 | 26 | 25 | 67* | 9 | 64*
COc1cccc(COc2cc3ccccc3nc2C)c1 | 28 | -8 | 3 | -3 | 59* | -63 | 41*
CC(=O)c1ccc2c(c1)N(Cc1ccccc1Cl)C(=O)C(C)S2 (centres undefined) | 39 | 27 | 7 | -19 | 84* | 4 | 9
CCc1ccc(Oc2c(Cl)cnn(-c3ccc(C)cc3)c2=O)cc1 | / | / | / | / | -4 | / | /
CNc1nc(-c2ccc(OC)cc2)c(-c2ccc(OC)cc2)s1 | -2 | 3 | 10 | 2 | 41* | -17 | -13
COC(=O)[C@]12C[C@H](CC(=O)NCC34CC5CC(CC(C5)C3)C4)C(=O)N(CCc3ccc(OC)c(OC)c3)C1=C[C@H](C1CCCC1)O[C@@H]2C | / | -1 | / | / | 4 | / | /
CCCCN(CC)c1nc(-c2ccncc2)nc2ccccc12 | 7 | -12 | 12 | 1 | 26 | / | /
CCOC(=O)Cc1csc(NC(=O)/C=C/c2cccc(Br)c2)n1 | 2 | 16 | 14 | 26 | 58* | -7 | 14
Cc1cc2ccccc2cc1C(=O)c1ccccc1 | 3 | -8 | -5 | -6 | 4 | / | /
